In the library only some 0.96% were active in any assay of this set; here they are far more common.
TRPML1 ag: activates the human TRPML1 channel; Q9GZU1; TRPML1-expressing cells, Ca2+ dye fluorescence, FDSS; activation, % (test concentration not listed); 0.12% of 410,000 active; AID 624414; in the data active = activation above about 50%; inconclusive = mostly about 30% to 49%; also: 0% is about no effect
Target sequence (Q9GZU1 whole entry, looked up): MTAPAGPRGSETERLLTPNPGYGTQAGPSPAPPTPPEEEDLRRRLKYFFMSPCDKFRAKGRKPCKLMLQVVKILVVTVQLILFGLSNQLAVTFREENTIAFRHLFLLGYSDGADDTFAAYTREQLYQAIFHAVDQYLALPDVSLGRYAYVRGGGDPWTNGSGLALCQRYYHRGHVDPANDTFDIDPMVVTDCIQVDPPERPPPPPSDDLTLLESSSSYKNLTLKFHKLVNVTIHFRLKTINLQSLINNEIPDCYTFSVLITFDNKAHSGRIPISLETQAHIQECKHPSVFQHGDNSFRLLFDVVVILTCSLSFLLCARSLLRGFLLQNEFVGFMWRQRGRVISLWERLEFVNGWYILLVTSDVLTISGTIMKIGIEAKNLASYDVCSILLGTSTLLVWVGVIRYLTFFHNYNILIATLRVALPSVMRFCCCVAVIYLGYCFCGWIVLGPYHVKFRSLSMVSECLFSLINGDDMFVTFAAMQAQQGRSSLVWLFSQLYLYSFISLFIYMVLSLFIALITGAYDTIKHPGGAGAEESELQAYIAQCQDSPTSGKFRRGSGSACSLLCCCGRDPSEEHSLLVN
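Tetracycline-induced TRPML1-DL cells are seeded and incubated overnight before loading with a no-wash Ca2+ dye and quencher. Agonist activity is taken from the 110 s fluorescence read following compound pin-transfer on an FDSS, before EC80 54-4 challenge.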
TRPV1 ag: agonists of human vanilloid receptor 1 (TRPV1) | Q8NER1 | TRPV1-expressing cells, Fluo-8 calcium influx, agonist mode | activation, % at 8.33 µM | 0.19% of 320,000 active; in the data active = activation above about 80%; inconclusive = between about 30% and that limit; also: 0% is about no effect
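Fluo-8 calcium influx in TRPV1-expressing cells, kinetic read (ex 480/em 520 nm). Compound added and read 3 min for agonist activity, followed by capsaicin at EC20 final and 2 min further read for enhancement.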
TRHR PAM: allosteric enhancers of human TRH receptor; TRHR cells, fluo-8 calcium fluorescence, EC20 TRH enhancement; enhancement, % at 2 µM; 0.66% of 360,000 active; in the data active = enhancement above about 30%; also: 0% is about no effect
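Enhancer read-out: after compound pinning and an initial kinetic agonist-mode read, an EC20 of TRH (10 nM final) was injected and fluo-8 calcium signal (Ex 480/Em 530) followed at 1 s/cycle for 100 cycles in TRHR-expressing cells.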
TRHR ag: agonists of human TRH receptor; activation, % at 2 µM; AID 493084; P34981; 0.18% of 360,000 active; TRHR cells, calcium flux fluo-8, FDSS agonist mode; in the data active = activation above about 30%; also: 0% is about no effect
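Fluo-8-loaded TRHR cells; 10 s baseline, compound added, kinetic Ca2+ fluorescence read 1/s, agonist mode.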
TRPML1 inh: blocks the human TRPML1 channel; Q9GZU1; TRPML1-inducible cells, Ca2+ dye fluorescence, FDSS; active compounds read low; inhibition of EC80 agonist-evoked calcium signal; activity change, negative = inhibition, % (no concentration beside the values); 0.02% of 390,000 active; in the data active = activity change below about -50%; inconclusive = between about -30% and that limit;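 also: stimulus is agonist 54-4 at its EC80 concentration; % is scaled to controls: 0 for no effect and ±100 for the full control effect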
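TRPML1-DL cells, Tet-induced overnight (~16 h, 37 °C) at 1,500 cells/well, were loaded with Ca8 no-wash dye plus quencher for 45-90 min at room temperature. Compounds were pinned during FDSS kinetic reading; agonist 54-4 at EC80 (4 uM final) then added.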
TRPV1 PAM: potentiators of human vanilloid receptor 1 (TRPV1); 0.02% of 320,000 active; TRPV1-expressing cells, Fluo-8 calcium influx, capsaicin EC20 potentiation; potentiation, % at 8.33 µM; Q8NER1; in the data active = potentiation above about 80%; inconclusive = between about 30% and that limit; also: 0% is about no effect
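TRPV1-expressing cells were cultured overnight at 35.5C and loaded with Fluo-8 calcium dye for 40 to 90 min at room temperature. After a 10 s baseline, compound was added and calcium influx was read kinetically for 3 min (ex 480/em 520 nm).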
Starred values were filed as active, the others as inactive; ? = inconclusive; . = no result shown.

SMILES | TRPML1 ag | TRPV1 ag | TRHR PAM | TRHR ag | TRPML1 inh | TRPV1 PAM
O=C(O)C1CCCC1 | 0 | . | . | . | . | .
COc1ccc(CNc2nc3c(-c4ccc(C)cc4)nnn3c3ccccc23)cc1 | -1 | . | 44* | 0 | 6 | .
O=C(O)c1ccccc1-c1ccc(/C=C2\SC(=O)N(c3ccccc3)C2=O)o1 | 1 | 3 | 10 | 2 | -7 | -3
O=[N+]([O-])c1ccc(O/N=[N+](\[O-])N2CCN(c3ccccc3)CC2)c([N+](=O)[O-])c1 | 1 | . | . | . | 45 | .
O=C(C[n+]1ccccc1Cl)c1ccc(Br)cc1 | 0 | . | . | . | . | .
Cc1cc2c(s1)c1cnn(Cc3ccc(F)cc3Cl)c(=O)c1n2C | . | . | 4 | 0 | . | .
Cc1ccc(S(=O)(=O)Nc2ncnc3ccccc23)cc1 | 0 | -1 | 31* | 1 | 2 | 12
Cc1c(C(=O)O)sc2nc(-c3cccs3)cc(C(F)(F)F)c12 | 0 | 1 | 1 | -1 | 25 | 10
O=C(CN1CCN(S(=O)(=O)c2ccc(Cl)cc2)CC1)Nc1ccc2c(c1)CCC2 | 1 | -2 | -1 | 0 | -1 | 2
COc1ccc(/C=C/c2nnc(NC(=O)COc3ccc(Cl)cc3)s2)cc1 | 0 | . | . | . | . | .
CCCNc1c(F)c(F)c2c(C)c3ccccc3nc2c1F | 1 | 11 | 9 | 34* | -2 | -8
CC(=O)CC(=O)Nc1cccc2c1CCCC2 | 2 | -2 | 4 | 0 | 5 | 13
OC1C(Br)=Cc2ccccc21 (stereo not given) | 0 | . | . | . | . | .
CCOC(=O)[C@H]1[C@H]2COc3ccc(Cl)cc3[C@@H]2N2C(=O)c3ccccc3NC(=O)[C@@]12C | 1 | ? | -1 | 0 | 43 | 1
COc1ccc(CCNC(=O)C(=O)Nc2ccc(C)c(C)c2)cc1 | 0 | . | 32* | -1 | -8 | .
CC(C)COc1ccc(C(=O)Nc2scc(-c3ccc(Br)cc3)c2C(=O)OC(C)C)cc1 | 1 | . | 31* | 0 | -2 | .
Cc1nn(C)cc1C(C)Nc1nc2nonc2nc1N1CCCCC1 (stereo not given) | 0 | 1 | 33* | -1 | 7 | -3
Cc1ccc(C(=O)NC2CCCC2)s1 | 0 | 3 | 32* | 0 | 10 | 0
Nc1cccc2c1C(=O)N(C(=O)/C=C/c1cccc(Br)c1)C2=O | 0 | . | 1 | -1 | 6 | .
CN(C)c1ccc(/C=N\Nc2ccc([N+](=O)[O-])cc2[N+](=O)[O-])cc1Br | 0 | . | . | . | . | .
COc1ccc(NC(=O)C2CCC(C(C)(C)C)CC2)cc1S(=O)(=O)N1CCCCC1 (stereo not given) | 84* | 1 | -3 | -1 | -1 | -3
CC(=O)c1ccc(Nc2ncnc3c2oc2ccccc23)cc1 | 1 | 88* | -1 | 0 | 5 | -11
CCOC(=O)C1=NN(C(=O)c2ccc(C)cc2)C(O)(c2ccc(Cl)cc2)C1 (stereo not given) | ? | 24 | -2 | 49* | 10 | -1
COC(=O)Cc1ccc(NC(=O)c2ccc(C(C)(C)C)cc2)cc1 | 6 | 81* | 2 | 0 | -6 | -11
Cc1cc(C)cc(C(=O)n2nc(C)c(S(=O)(=O)N3CCCCCC3)c2C)c1 | 1 | . | 7 | 0 | -9 | .
SMILES | TRPML1 ag | TRPV1 ag | TRHR PAM | TRHR ag | TRPML1 inh | TRPV1 PAM
Cc1ccc(-n2cnnn2)c2cccnc12 | 1 | -3 | 6 | 0 | -7 | -7
CC(C)CCNC(=O)c1c[nH]c2ccc(S(=O)(=O)N3CCOCC3)cc2c1=O | -1 | 82* | 10 | 0 | 11 | -2
O=C1CCC[C@@H]2[C@@H](Cc3ccccc3)[C@@H](Nc3ccccc3)C[C@@H]3CCN1[C@@H]32 | -1 | . | . | . | . | .
Cc1ccccc1N(C(=O)c1csnn1)C(C(=O)NC1CCCCC1)c1ccncc1 (stereo not given) | -1 | 4 | 32* | -1 | 6 | 4
CCCCOc1ccc(C(=O)N/C(=C/C=C/c2ccccc2)C(=O)NC)cc1 | 1 | 23 | -1 | 4 | -15 | -2
Cc1csc(NC(=O)CSc2nc3ccccc3c3c2CCCC3)n1 | 0 | 19 | 36* | 2 | -24 | 2
c1cc2c(cc1Cc1cncc(Cc3ccc4c(c3)OCO4)c1)OCO2 | -1 | . | . | . | . | .
CCN1CCc2c(sc(NC(=O)c3ccc(S(=O)(=O)N(C)c4ccccc4)cc3)c2C(=O)NC)C1 | 61* | ? | 7 | 48* | 0 | 13
O=[N+]([O-])c1ccc(Sc2nc3ccccc3o2)c([N+](=O)[O-])c1 | -1 | -1 | 30* | -1 | 2 | 9
O=[N+]([O-])c1ccc(N=Cc2sc3ccccc3c2O)cc1 | 6 | 8 | -4 | 7 | -6 | -8
CCN(CC)S(=O)(=O)c1ccc(C(=O)Nc2ccc(Cc3ccncc3)cc2)cc1 | 2 | 81* | -5 | -1 | -2 | 2
COc1ccc(NCc2cc3cc4c(cc3n(CC(=O)Nc3ccc(F)cc3F)c2=O)OCO4)cc1 | 15 | . | 35* | 10 | -28 | .
CN(C)c1ccc(/C=C/c2ccnc3c(Cl)ccc(Cl)c23)cc1 | 64* | . | . | . | . | .
NC(=O)C1CCN(C(=O)c2ccc3ccccc3c2)CC1 | -1 | -2 | -1 | 0 | 23 | 5
Cc1ccc(-n2[nH]c(C)c(/C=N/NC(=O)c3ccc([N+](=O)[O-])cc3)c2=O)c(C)c1 | . | 29 | 50* | 0 | . | -26

Compound activity: PubChem, National Center for Advancing Translational Sciences (NCATS)
